# Records with an inconclusive call do not appear. Values without a mark were called inactive. The source made the active and inactive calls. Calls follow the shape of the dose curve; as a rule, active = well fitted cell-killing curve with a large enough effect in the repeat runs; inconclusive = weak or mixed curves, or effect the other way; inactive = flat fitted curve, though single readings scatter.
# Experiment: qHTS assay to identify small molecule antagonists of the androgen receptor (AR) signaling pathway using the MDA cell line - cell viability counter screen (AID 743041; also: nearly all actives have a fitted effect of over 45% in size)
# Settings: MDA-kb2 viability, CellTiter-Fluor, 16 h, cells co-treated with R1881 androgen agonist; series mostly up to 70.3 µM; viability change, negative = cytotoxic: at the top concentration
# Excerpt: National Center for Advancing Translational Sciences [NCATS]
# NIH Chemical Genomics Center [NCGC]
# U.S. Environmental Protection Agency [EPA]
# National Institutes of Environmental Health Sciences [NIEHS]
# National Toxicology Program [NTP]
# U.S. Food and Drug Administration [FDA]
# Androgen receptor (AR), a nuclear hormone receptor, plays a critical role in AR-dependent prostate cancer and other androgen related diseases. Endocrine disrupting chemicals (EDCs) and their interactions with steroid hormone receptors like AR may cause disruption of normal endocrine function as well as interfere with metabolic homeostasis, reproduction, developmental and behavioral functions. To identify the compounds that inhibit AR signaling, MDA-kb2 AR-luc cell line (from ATCC, deposited by Wilson et al.) was used to screen the Tox21 10K compound library. MDA-kb2 AR-luc cell line is human breast carcinoma cell line that was stably transfected with a luciferase reporter gene under control of the MMTV promoter containing response elements for both androgen receptor (AR) and glucocorticoid receptor (GR). The cytotoxicity of the Tox21 compound library against the MDA-kb2 AR-luc cell line was tested in parallel by measuring the cell viability using CellTiter-Fluor assay (Promega, Madison, WI) in the same wells.
# Tox21 Assay Protocol Summary:
# MDA-kb2 AR-luc cells were dispensed at 3,000 cells/4 uL/well of culture medium into white wall/solid-bottom 1536-well plates using a Multidrop Combi (ThermoFisher Scientific, Waltham, MA) dispenser. After the assay plates were incubated at a 37C and 0% CO2 for 5 hr, 23 nL of compounds dissolved in DMSO, positive controls or DMSO only was transferred to the assay plate by a Pintool station (Kalypsys, San Diego, CA), followed by addition of 1 uL of agonist (R1881) in culture medium using a Bioraptr Flying Reagent Dispenser (FRD) workstation (Beckman Coulter, Indianapolis, IN, USA). The plates were incubated at a 37C and 0% CO2 for 16 h. After 15.5 h incubation, 1uL of CellTiter-Fluor reagent (Promega) was added using a Bioraptr FRD to each plate for measuring cytotoxicity. The fluorescence intensity was quantified on a ViewLux plate reader (PerkinElmer, Shelton, CT) following 30 min incubation at 37C and 0% CO2.
# % is scaled to controls: 0 for no effect and ±100 for the full control effect; potency is read from the fitted curve at half-maximal effect.
SMILES,"viability change, negative = cytotoxic",Potency
CC(=O)NC1(c2cccc(F)c2)CCN(CC[C@@]2(c3ccc(Cl)c(Cl)c3)CN(c3ccccc3)C(=O)CO2)CC1,-26%,
Cc1ccccc1S,1.46%,
Brc1cc(Br)c(Oc2cc(Br)c(Br)cc2Br)cc1Br,0.463%,
OC[C@H]1O[C@@H](n2cnc3c(=S)nc[nH]c32)[C@H](O)[C@@H]1O,-10.3%,
Cc1cc(O)ccc1O,1.07% [at 95 µM],
Cc1ccc(CO)cc1,0.243% [at 95 µM],
COc1cc(N)c(Cl)cc1C(=O)NC1CCN(CCCOc2ccc(F)cc2)CC1OC (stereo not given),-1.78% [at 32.5 µM],
Cc1ccc2c(Br)cc(Br)c(O)c2n1,-3.41%,
CC1=C(Br)C(=O)C(Br)=C/C1=C(/c1ccccc1S(=O)(=O)O)c1cc(Br)c(O)c(Br)c1C,,41.5 µM (active)
O=C1c2ccccc2C(=O)C1c1nc2ccccc2c(Br)c1O,6.52%,
C[C@H]1c2cccc(O)c2C(O)=C2C(=O)[C@]3(O)C(O)=C(C(N)=O)C(=O)[C@@H](N(C)C)[C@@H]3[C@@H](O)[C@@H]21,5.63%,
CC[C@]1(O)C[C@H]2CN(CCc3c([nH]c4ccccc34)[C@@](C(=O)OC)(c3cc4c(cc3OC)N(C=O)[C@H]3[C@@](O)(C(=O)OC)[C@H](OC(C)=O)[C@]5(CC)C=CCN6CC[C@]43[C@@H]65)C2)C1,-8.55%,
O=c1[nH]ncc2ccccc12,-3.6%,
N#CCCN(CCO)CCO,-0.557%,
NC(=O)c1ccncc1,-12.8% [at 95 µM],
Cc1cscn1,0.444%,
Nc1nnc(-c2ccc([N+](=O)[O-])o2)o1,,61.1 µM (active)
C=C(C)[C@@H]1CCC2=CCC[C@@H](C)[C@]2(C)C1,-8.37%,
CCOC(=O)c1ccc(OCCN2C[C@H](O)[C@@H](O)[C@H](O)[C@H]2CO)cc1,-5.27%,
COC(=O)CCS,2.52%,

SMILES,"viability change, negative = cytotoxic",Potency
CN1C(C(=O)Nc2ccccn2)=C(O)c2sccc2S1(=O)=O,-0.976% [at 32.5 µM],
Oc1c(I)cc(I)c2cccnc12,-6.18%,
Clc1ccc(Nc2nnc(Cc3ccncc3)c3ccccc23)cc1,,inactive
O=c1c(O)c(-c2ccc(O)cc2)oc2cc(O)cc(O)c12,,inactive
CC(=O)OCC(=O)NCCCOc1cccc(CN2CCCCC2)c1,,inactive
C[C@@]12CCC[C@H]1[C@@H]1CC[C@H]3C[C@@H](O)CC[C@]3(C)[C@H]1CC2,-5.59%,
O=c1cc(-c2ccccc2)oc2cc(O)cc(O)c12,-14.5%,
CCC(C)COC(C)=O (stereo not given),-6.78%,
CCOC(=O)c1ccc(C#Cc2ccc3c(c2)C(C)(C)CCS3)nc1,9.83%,
OC(CCN1CCCC1)(c1ccccc1)C1CCCCC1 (stereo not given),-2.01% [at 32.5 µM],
O=c1cc(-c2ccccc2)oc2ccc3ccccc3c12,-0.159%,
CCCCCCCCCCCCCCN(CCO)CCO,0.41%,
COc1ccccc1NC(=O)c1cc2ccccc2cc1O,-19.7%,
CCCCCC[C@@H](O)C/C=C\CCCCCCCC(=O)OCC(O)CO (stereo not given in full),-2.09%,
CN1C(=O)c2ccccc2C1=O,-27.7%,
O=C(O)c1cccc(-c2noc(-c3ccccc3F)n2)c1,4.6%,
CCC(=O)OC,1.9% [at 95 µM],
O=C1c2ccccc2C(=O)N1CCc1noc(-c2ccc(CN3CCCCCC3)s2)n1,-13.1%,
CCCCCCCCC(CCCCCC)C(=O)O (stereo not given),7.27%,
C[C@@H](CN(C)C)CN1c2ccccc2Sc2ccccc21,-11.8% [at 32.5 µM],

# From PubChem BioAssay (Tox21)
